Here are results for eight molecules from PubChem BioAssay (NCI).

The structures appear in SMILES notation. Compounds without any hit were thinned out: in the full panel of roughly 83,000, 20% have a hit.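 Cell lines were cultured in 96-well plates, exposed to a single compound concentration, and assessed for percent growth 48 hours later.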 Values without a mark were called inactive. Calls of active or inactive are those of the source. Rule for the calls: active = growth percent below 10; inactive = the rest.

Test systems include SK-MEL-2 melanoma; EKVX NSCLC; SN12C renal; UO-31 renal; TK-10 renal; ACHN renal; CAKI-1 renal; A498 renal; CCRF-CEM leukemia; MOLT-4 leukemia; SR leukemia; RPMI-8226 leukemia; OVCAR-8 ovarian; OVCAR-5 ovarian; OVCAR-4 ovarian; SK-OV-3 ovarian; IGROV1 ovarian; OVCAR-3 ovarian; HS 578T breast; NCI/ADR-RES ovarian.
Common to all, as to test: NCI-60 one-dose screen, 48 h (100 = growth as untreated, 0 = no growth, -100 = all killed)
Settings in all cases: 10 µM unless noted

Consider `CCOP(=O)(OCC)/C(=C\N1C(=O)CC(=O)NC1=S)C(=O)OC`, for which the growth is 118% in the assay on SK-MEL-2 melanoma; 98.9% in the assay on EKVX NSCLC; 101% in the assay on SN12C renal; 90% with UO-31 renal; 112% with TK-10 renal; 99.5% in the assay on ACHN renal. For the same molecule, the growth in the assay with CAKI-1 renal is 97.4%; with A498 renal it was 87.7%; in the assay with CCRF-CEM leukemia, 103%; in the assay with MOLT-4 leukemia it was 100%; in the assay with SR leukemia it was 96.7%; in the assay on RPMI-8226 leukemia, 101%. Also, the growth in the assay on OVCAR-8 ovarian was 97.6%; in the assay on OVCAR-5 ovarian, 98.7%; in the assay on OVCAR-4 ovarian, 94.3%; in the assay with SK-OV-3 ovarian, 104%; in the assay on IGROV1 ovarian it was 103%; in the assay on OVCAR-3 ovarian, 114%. Moreover, the growth in the assay on HS 578T breast is 98.4%; in the assay on NCI/ADR-RES ovarian, 104%.
In the case of `CC(=O)C1C(=O)C(=O)N(c2ccc(Cl)c(Cl)c2)C1=O` (stereo not drawn), the growth was 111% in the assay with SK-MEL-2 melanoma; 92.1% with EKVX NSCLC; 97.4% with SN12C renal; 95.2% with UO-31 renal; 107% in the assay with TK-10 renal; 97.8% in the assay on ACHN renal. Moreover, the growth with CAKI-1 renal was 93.4%; in the assay on A498 renal, 118%; in the assay with CCRF-CEM leukemia, 115%; with MOLT-4 leukemia, 91.5%; in the assay with SR leukemia it was 91.2%; with RPMI-8226 leukemia it was 107%. For the same molecule, the growth in the assay with OVCAR-8 ovarian is 101%; with OVCAR-5 ovarian, 104%; with OVCAR-4 ovarian, 88.5%; with SK-OV-3 ovarian, 106%; in the assay on IGROV1 ovarian it was 98.6%; with OVCAR-3 ovarian, 107%. In addition, the growth is 103% with HS 578T breast and 97% with NCI/ADR-RES ovarian.
On to `CN1CCCN(C(c2ccccc2)c2ccc(Br)cc2)CC1` (stereo not drawn), for which the growth with SK-MEL-2 melanoma was 113%; in the assay on EKVX NSCLC it was 66.9%; in the assay with SN12C renal, 65.4%; in the assay with UO-31 renal it was 60.5%; with TK-10 renal, 61.4%; in the assay with ACHN renal it was 50.6%. Also, the growth with CAKI-1 renal is 49.2%; in the assay with A498 renal, 74.2%; in the assay on CCRF-CEM leukemia, 96.6%; in the assay with MOLT-4 leukemia it was 55.5%; in the assay on SR leukemia, 4.87% (active); in the assay with RPMI-8226 leukemia it was 84.1%. For the same molecule, the growth with OVCAR-8 ovarian was 93.9%; with OVCAR-5 ovarian, 92.6%; with OVCAR-4 ovarian, 84.7%; with SK-OV-3 ovarian it was 81.5%; in the assay on IGROV1 ovarian it was 78.6%; in the assay on OVCAR-3 ovarian, 69.9%. In addition, the growth with HS 578T breast was 42.4%; in the assay on NCI/ADR-RES ovarian, 79.1%.
For the molecule `CCN(CC)CCOC(=O)Nc1c(C(C)C)cccc1C(C)C`, the growth with SK-MEL-2 melanoma is 124%; in the assay with EKVX NSCLC it was 106%; in the assay with SN12C renal it was 105%; with UO-31 renal it was 83.1%; in the assay on TK-10 renal it was 105%; in the assay with ACHN renal, 105%. The growth was 88.9% with CAKI-1 renal; 118% in the assay with A498 renal; 98.4% in the assay with CCRF-CEM leukemia; 105% with MOLT-4 leukemia; 101% in the assay on SR leukemia; 105% in the assay with RPMI-8226 leukemia. For the same molecule, the growth in the assay on OVCAR-8 ovarian was 102%; with OVCAR-5 ovarian it was 104%; in the assay on OVCAR-4 ovarian, 108%; in the assay with SK-OV-3 ovarian, 95.7%; with IGROV1 ovarian, 100%; in the assay on OVCAR-3 ovarian it was 114%. The growth was 105% in the assay with HS 578T breast and 113% in the assay on NCI/ADR-RES ovarian.
On to `CC(C)C1CCC(C)C(O)C1` (stereo not drawn), for which the growth in the assay with SK-MEL-2 melanoma was 94.2%; in the assay with EKVX NSCLC, 102%; in the assay on SN12C renal, 96.3%; with UO-31 renal, 89.3%; with TK-10 renal, 99.2%; with ACHN renal, 104%. In addition, the growth was 98% with CAKI-1 renal; 92% with A498 renal; 96.1% with CCRF-CEM leukemia; 113% in the assay with MOLT-4 leukemia; 96.1% with SR leukemia; 101% in the assay with RPMI-8226 leukemia. Also, the growth is 99.1% with OVCAR-8 ovarian; 108% in the assay with OVCAR-5 ovarian; 108% with OVCAR-4 ovarian; 106% with SK-OV-3 ovarian; 104% in the assay with IGROV1 ovarian; 105% with OVCAR-3 ovarian. Besides, the growth in the assay with HS 578T breast was 93.5%; in the assay with NCI/ADR-RES ovarian it was 103%.
Take `CN1CCN(C(=S)S)CC1`: the growth is 114% in the assay on SK-MEL-2 melanoma; 106% with EKVX NSCLC; 108% in the assay on SN12C renal; 98.4% in the assay with UO-31 renal; 111% in the assay on TK-10 renal; 105% in the assay with ACHN renal. In addition, the growth was 99.5% in the assay on CAKI-1 renal; 118% with A498 renal; 89% in the assay with CCRF-CEM leukemia; 105% in the assay with MOLT-4 leukemia; 104% with SR leukemia; 102% with RPMI-8226 leukemia. The growth in the assay with OVCAR-8 ovarian was 109%; with OVCAR-5 ovarian, 106%; in the assay on OVCAR-4 ovarian, 127%; with SK-OV-3 ovarian it was 111%; with IGROV1 ovarian it was 74.4%; with OVCAR-3 ovarian it was 115%. The growth in the assay with NCI/ADR-RES ovarian is 108%.
As to `Oc1cccc(CNC2CCCCC2)c1`, the growth in the assay with SK-MEL-2 melanoma was 115%; in the assay on EKVX NSCLC it was 115%; in the assay with SN12C renal, 106%; with UO-31 renal, 86.6%; in the assay on TK-10 renal, 105%; in the assay on ACHN renal, 107%. Besides, the growth was 106% in the assay with CAKI-1 renal; 136% in the assay on A498 renal; 107% in the assay with CCRF-CEM leukemia; 106% in the assay with MOLT-4 leukemia; 102% with SR leukemia; 104% with RPMI-8226 leukemia. The growth is 110% with OVCAR-8 ovarian; 108% with OVCAR-5 ovarian; 126% in the assay on OVCAR-4 ovarian; 109% in the assay with SK-OV-3 ovarian; 108% in the assay on IGROV1 ovarian; 119% in the assay on OVCAR-3 ovarian. For the same molecule, the growth with NCI/ADR-RES ovarian is 110%.
Take `O=C(Nc1cccc(Cl)c1)c1ccc(Cl)cc1Cl`: the growth was 95.6% in the assay on SK-MEL-2 melanoma; 84.3% with EKVX NSCLC; 92.9% with SN12C renal; 82.7% in the assay with UO-31 renal; 90.1% with TK-10 renal; 99.7% with ACHN renal. The growth in the assay with CAKI-1 renal was 92.2%; in the assay with A498 renal, 87.8%; in the assay on CCRF-CEM leukemia, 89.6%; in the assay on MOLT-4 leukemia, 87.9%; in the assay on SR leukemia it was 81.4%; with RPMI-8226 leukemia, 84.5%. Further, the growth with OVCAR-8 ovarian was 97.4%; in the assay on OVCAR-5 ovarian, 95.8%; in the assay with OVCAR-4 ovarian, 107%; in the assay on SK-OV-3 ovarian it was 95%; in the assay on IGROV1 ovarian, 107%; in the assay with OVCAR-3 ovarian it was 98%. The growth in the assay on HS 578T breast is 92.7%; with NCI/ADR-RES ovarian it was 103%.
